The structures appear in SMILES notation. Out of some 69,000 compounds screened, about 8,600 (12%) showed an effect of 50% or more. Only a selection was taken, and strong results are over-represented in it overall.

The subject of the experiment is Plasmodium berghei. The experiment is described as follows: Screen against P. berghei liver stage (PbLuc), transformed with Luciferase, at 10uM. The format is functional, HepG2. To be noted: tested at 10 uM.
Consider `CCc1ncncc1C(=O)NCCNS(=O)(=O)c1ccccc1`, for which the INHIBITION is on record as -118%.

As for `Cn1ccnc1CN1CCC2(CC1)COCCN(c1ncccn1)C2`, the INHIBITION stood at 62.3%.

Regarding `COc1ccc(OC)c(CNCc2ccnc(N3CCOCC3)c2)c1`, the INHIBITION is reported as -2.53%. As to `CC(C)C(=O)N1CCC(C)(c2cc(O)[nH]n2)CC1`, the INHIBITION is given as -4.87%.

For `N[C@H]1CN(S(=O)(=O)Cc2ccccc2)C[C@@H]1C1CC1`, the INHIBITION came out at -28.7%. To `COc1ccc(CN2CCCn3cnc(COC(C)C)c3C2)cc1` belongs 56.7%. To `COC(=O)c1cc(C)nc(N2CCN(Cc3cc(C(C)C)no3)CC2)n1` belongs 23.1%; to `O=C(NCc1ccc(-n2cncn2)nc1)c1cc(Cl)c2c(c1)OCCO2`, 9.54%. To `COC(=O)Cn1ccc(=O)c2ccc(OC)cc21` belongs -20%. As for `CC(C)NC(=O)[C@@H]1CCO[C@@H]2CCN(c3ncccn3)C[C@@H]21`, the INHIBITION is given as 2.41%. For the molecule `CCc1ccc(CNC(=O)NC(C)CN2CCOCC2)s1` (stereo not given), the INHIBITION stood at -3.95%. To `CCOCC1CN(Cc2ccc3c(c2)OCO3)Cc2nccn2C1` (stereo not given) belongs 29%; to `CCn1[nH]c(C)c2c(C(F)(F)F)cc(=O)nc1-2`, 31.7%; to `CC(C)[C@H](NS(C)(=O)=O)C(=O)NCc1cc(-c2ccccc2)nn1C`, 20.4%. The value for `COc1cccc(CNC(=O)c2nc3c(o2)CN(C(=O)N(C)C)C3)c1` was 48.2%; that for `CN1CCOCC12CCN(Cc1nccs1)CC2` was 0.804%; that for `Cc1ccn2ncc(C(=O)N3CCCC(n4cccn4)C3)c2n1` (stereo not given) was 50.5%. As to `CCc1nc(CN2CCN(C(=O)N3CCCCC3)CC2)cs1`, the INHIBITION is reported as -2.53%. For `COC(=O)CNC(=O)c1scnc1C`, the INHIBITION is 2.93%.

On to `COc1cc(CNC(C)c2cccc(Cl)c2)cc(OC)c1OC` (stereo not given), for which the INHIBITION stood at 63.7%. To `Cn1ccnc1CN(CCO)Cc1ccc(C(F)(F)F)cc1` belongs 29.8%; to `CS(=O)(=O)N1CCC(c2nnc3ccc(C(=O)N4CCCC4)cn23)C1` (stereo not given), 40.4%; to `CO[C@@H]1CCN(Cc2cccc(C)n2)[C@@H]2CN(Cc3ccncc3)C[C@@H]21`, -64.5%. The value for `N[C@@H]1c2ccccc2C2(CCN(C(=O)c3cncc(Cl)c3)CC2)[C@H]1O` was 8.5%. The value for `Cn1ccnc1COc1ccc(CN2CCC(C(N)=O)CC2)cc1` was -14.7%. As to `COCc1nc(Cn2c(C)cc(C(F)(F)F)cc2=O)no1`, the INHIBITION came to 32.1%. For the molecule `COc1ccc(N2CCN(C(=O)OC(C)(C)C)C(C(=O)O)C2)cc1` (stereo not given), the INHIBITION was 2.55%. To `CNC(=O)c1ccc(Cn2ccnc2S(C)(=O)=O)cc1` belongs 20.5%; to `CC(C)N(C)Cc1cn2c(n1)CN(Cc1ccsc1)CC2`, -14.9%. The value for `Cc1cccc(-c2nnc(C(C)NCCn3cc(C)cn3)o2)c1` (stereo not given) was 17.9%. To `CCS(=O)(=O)N1CCc2nc(N3CCCC3)nc(N(C)C)c2CC1` belongs 23.1%; to `COc1ccccc1CN1C(=O)O[C@@H]2CN(c3nc(C)cnc3C)C[C@@H]21`, 20.9%.

Consider `COCCN1CCc2ncnc(-c3ccccc3)c2CC1`, for which the INHIBITION is on record as 8.66%. The value for `O=C(NCCCn1cncn1)N1CCC(N2CCCCC2)CC1` was -17.167%; that for `O=S(=O)(c1ccc(F)cc1)N1CC[C@H]2[C@H]1CCN2c1ncccn1` was 2.4%. For the molecule `O=C(NCCCNC(=O)c1cccc(O)c1)Nc1ccc(F)cc1F`, the INHIBITION came out at -4.74%.

`Cc1cnn(C2CCCN(C(=O)c3ccc(OCC4CC4)nc3)C2)c1` (stereo not given): the INHIBITION is on record as 13.483%. To `CCS(=O)(=O)N1CCc2c(CN3CCOCC3)cncc2C1` belongs 92.1%. Take `O=C(COc1cccc2c1CCC2=O)NCc1ccccc1F`: the INHIBITION is 1.58%.

As for `O=C(Cn1ccnc1)N1C[C@@H]2CC[C@H](Oc3ccccc3Cl)[C@@H]2C1`, the INHIBITION was found to be 53.5%. The value for `Cc1cc(C)n(CC2CCCCN2CC(=O)Nc2nncs2)n1` (stereo not given) was 11.1%; that for `O=C(N1CCCO1)[C@]12COC[C@H]1CN(Cc1nccs1)C2` was 7.24%.

For `Cc1cc(C(=O)NC2CCCOc3cc(Cl)ccc32)n(C)n1` (stereo not given), the INHIBITION was determined as 43.6%. With `O=C(NC1CC1)C1CCCN(c2cccc(C(F)(F)F)n2)C1` (stereo not given), the INHIBITION was -28.8%. To `CC(C)CNC(=O)C1=NOC2(CCN(Cc3cccc(C#N)c3)C2)C1` (stereo not given) belongs 20.6%; to `COCCNC(=O)c1ccc2ccc(N(C)CC3CC3)n2c1`, 26%. Regarding `CCCc1cc(CN(C)C2CCSCC2)n[nH]1`, the INHIBITION turned out to be 50.1%. For the molecule `Cc1cc(CN(C)C(=O)C2CC(c3cccc(F)c3)=NO2)no1` (stereo not given), the INHIBITION came out at 7.24%. To `Cc1nccn1-c1cc(CNC(=O)C2CCCO2)ccn1` (stereo not given) belongs 21%. Take `CCN(Cc1nc(COC)no1)C(=O)CCn1c(C)cc2ccccc21`: the INHIBITION is 36.7%. For the molecule `CN(C)CCO[C@H]1CN(Cc2ccoc2)[C@@H]2COC[C@H]12`, the INHIBITION was found to be 3.25%. The value for `Cc1noc(C)c1C(=O)NCc1ccc(N2CCCCCC2)nc1` was 25.6%; that for `Cc1ncccc1-c1cc2cccnc2n1CCCNC(=O)C(C)(C)C` was 27.6%. The value for `CCCn1cc(CN2CCC(c3[nH]ncc3S(C)(=O)=O)C2)cn1` (stereo not given) was 45.6%. To `COCCN(CCOC)C(=O)c1ccoc1C` belongs -0.551%; to `CCCOc1cc(CNC(=O)Nc2ccccn2)ccn1`, 3.87%.

Turning to `COc1ncccc1C(=O)N1CCCC(n2ccnc2C)C1` (stereo not given), the INHIBITION was 54.7%.

In the case of `CS(=O)(=O)N1Cc2ccccc2CC2(CCN(Cc3ccncc3)C2)C1` (stereo not given), the INHIBITION worked out at 38.3%. `COCc1cc(NCCc2ccc(OC)cc2)n2nccc2n1`: the INHIBITION was 32.2%. To `Cc1c(CCC(=O)N2CCOC(c3cnccn3)C2)cnn1C` (stereo not given) belongs -10.4%; to `Cc1noc(C)c1CC(=O)N1CCC(c2ccn3nccc3n2)CC1`, -27.8%. In the case of `CC(C)(C)c1n[nH]cc1CNCC1CCN(CC(F)(F)F)C1` (stereo not given), the INHIBITION is -35.2%. As for `COc1ccccc1CCN1CCCC(CN(C)Cc2c[nH]c(C)n2)C1` (stereo not given), the INHIBITION stood at 85.7%. `Cn1ccc(NC(=O)Cc2ccccc2F)n1`: the INHIBITION is given as 57.1%. For the molecule `CCCc1cc(C(=O)N2C[C@H]3CCC[C@@]3(CO)C2)[nH]n1`, the INHIBITION was determined as 21.9%. To `CC(C)CNc1nnc(SC(C(=O)NCc2cccnc2)C(C)C)s1` (stereo not given) belongs -11.3%; to `CCOCc1nnc2n1CCN(Cc1c(C)noc1C)CC2`, 30.3%; to `CCC(CC)CN1CCN(CC(=O)Nc2ccc3nsnc3c2)CC1`, 8.99%. The value for `COCC1CN(Cc2cnn(C)c2)Cc2nn(C)cc21` (stereo not given) was 25.2%; that for `COCCN(Cc1ccc(F)cc1Cl)C(=O)c1ccccn1` was 52.4%; that for `O=C(c1noc2c1CCCC2)N1CCCC(c2nccs2)C1` (stereo not given) was 13.7%. The value for `c1ccc2c(c1)CCN(c1ncnc3sc4c(c13)CCNC4)C2` was 38.2%; that for `CCS(=O)(=O)NCC(=O)N1CCC(c2cc3ccccc3[nH]2)CC1` was -17.8%.

On to `Cc1csc(NC(=O)CN2CCCC(Cn3nc(C)nc3C)C2)n1` (stereo not given), for which the INHIBITION was found to be 0.4%. The value for `Cc1ccc(C(=O)N2C[C@H](OCC3CCOCC3)[C@H]3OCCC[C@H]32)o1` was -33.9%; that for `O=C(c1cocn1)N1CCC2(CC1)COC(COCc1ccccn1)C2` (stereo not given) was 8.03%. For `Cc1nccn1-c1cccc(C2CCCN(C3CCCCC3)C2)n1` (stereo not given), the INHIBITION was determined as 11.4%.

For `O=C1N(Cc2ccc(F)c(F)c2)CCCC12CCN(C1CCCCC1)C2` (stereo not given), the INHIBITION is given as 81.7%.

On to `Clc1snnc1CN1CCCC1Cn1cncn1` (stereo not given), for which the INHIBITION is -11.4%. To `O=C(NC(c1ccc(Cl)cc1)C(F)(F)F)c1nc(=O)[nH][nH]1` (stereo not given) belongs 66.8%. To `CC(Cn1cccn1)NC(=O)NCCc1cnn(C)c1` (stereo not given) belongs 49.6%. The value for `Cc1nc2ccccn2c1CN1C[C@@H](CN(C)C)[C@@H](CO)C1` was 45.3%; that for `Cc1oncc1C(=O)N1CCC2(CCN(Cc3cccc(F)c3)C2=O)C1` (stereo not given) was 1.48%. `COc1cccc(-c2noc(C3CCN(Cc4ccccc4C)C3)n2)c1` (stereo not given): the INHIBITION came out at 45.6%. To `CCN(Cc1ccoc1)C(=O)c1cc(C)c(C)c(S(N)(=O)=O)c1` belongs -5.94%. To `COc1ccc(CN2C[C@@H]3OCCN(CC4CCCO4)[C@@H]3C2)cc1` (stereo not given in full) belongs 27.9%; to `CCCOc1c(CNC2CCSC2)cccc1OC` (stereo not given), 4.87%. The value for `CNc1cccc(C2CCN(C(C)=O)CC2)n1` was -9.51%; that for `CC(=O)NCc1cc2n(n1)CCN(Cc1cccc(Cl)c1Cl)C2` was -26.8%; that for `CNc1ncccc1CN1CCN2CCN(C)CC2C1` (stereo not given) was 53.8%.

`CN(CC(N)=O)C(=O)c1csc(Br)c1`: the INHIBITION was -5.1%.

For `CCN1CCN(Cc2nc(Cc3ccccc3)n[nH]2)CC1`, the INHIBITION amounted to -7.17%. Consider `N[C@@H]1c2ccccc2C2(CCN(c3ncccc3C(F)(F)F)CC2)[C@H]1O`, for which the INHIBITION is recorded as 86.6%. The value for `Cc1ccc(CN(CCCO)Cc2nc3ccccc3[nH]2)s1` was 29.1%; that for `c1cncc(CN2CCCC3(COCCN(c4cncnc4)C3)C2)c1` (stereo not given) was 3.11%; that for `Fc1cnc(N2CCc3nnc(COc4ccccn4)n3CC2)nc1` was -58.7%. For `NC(=O)c1cccc(OCC(=O)N2CCCC(n3cccn3)C2)c1` (stereo not given), the INHIBITION was found to be 57.5%.

In the case of `CSc1ccc(C(CNC(C)=O)N2CCc3sccc3C2)cc1` (stereo not given), the INHIBITION was determined as 34.9%. The value for `CN1CCN(Cc2ccncc2)C(=O)C12CCN(Cc1ccsc1)CC2` was 1.34%; that for `COC[C@H]1CCCN1c1nccc(-c2cnn(-c3ccccc3C)c2)n1` was 78.5%. The value for `CCOCC1CN(C(=O)Cc2ccccn2)Cc2cnn(C)c21` (stereo not given) was -45.8%. In the case of `CS(=O)(=O)NC1CCN(C(=O)NCc2cc[nH]n2)CC1`, the INHIBITION is listed as 8.64%.

In the case of `CN(C)c1ccc(C(CNS(=O)(=O)c2cccs2)N2CCCC2)cc1` (stereo not given), the INHIBITION turned out to be 67.6%.

On to `Cn1cc(-c2c(C#N)c(N)nc3c2CCc2[nH]ccc2-3)cn1`, for which the INHIBITION is reported as 60.1%. `COCCn1cc(NC(=O)NCC2CCN(c3ccccc3)C2)cn1` (stereo not given): the INHIBITION was found to be 22.8%.

(Values after ChEMBL document CHEMBL4513216, “Probing the Open Global Health Chemical Diversity Library for Multistage-Active Starting Points for Next-Generation Antimalarials” (ACS Infect Dis, 2020).)
